The values below come from PubChem BioAssay.

Values joined by “and” are separate entries in the source; they are usually repeats but may differ in a detail not shown here. Equal entries are not always repeated.

The nature of this test: compound effects on lung adenocarcinoma cell viability – A549, calcein-AM fluorescence, 48 h, basal, profiling panel (AID 1162). Further: test concentration not given here. Particulars: higher = more signal.
For the molecule `C[C@@H]1CC[C@@H](C(=O)O)N[C@H]1c1ccc(-c2ccco2)cc1`, the z-score is 1.11. Under `C=CCN(C(=O)C1N(C(C)(C)CO)C(=O)C2C(C(=O)O)C3C=CC21O3)C(C)(C)C` (stereo unspecified) stands -0.209 and -0.173. Turning to `C=CCN(C(=O)C(c1cccs1)N(C(=O)/C=C\C(=O)O)c1ccc(CCO)cc1)C(C)(C)C` (stereo unspecified), the z-score was -0.392 and -0.51.

With `Cc1ccc(S(=O)(=O)N[C@H]2COC(=O)[C@@H](Cc3ccccc3)NC(=O)[C@@H](C)COC(=O)CC=C[C@@H]2C)cc1`, the z-score was 0.671 and -0.545.

With `CC(C)[Si]1(C(C)C)OCc2cc(CCCc3cc4c(c(CCc5ccccc5)n3)[Si](C(C)C)(C(C)C)OC4)nc(CCc3ccccc3)c21`, the z-score was 0.148 and -0.222. As for `O=c1n(-c2ccccc2)c(=O)n2n1CC[C@@H]1C(=NOC[C@@H](O)COCc3ccco3)[C@H]3O[C@H]3[C@@H](O)[C@@H]12`, the figure is -1.18 and 0.202. As for `O=C1C[C@]2(c3ccc([N+](=O)[O-])cc3)C(=O)N(Cc3ccccc3)c3cc(CO)ccc3[C@H]2N1C1CCCCC1`, the figure is -0.8 and 0.627; as for `CCOC(=O)[C@H](CC(C)C)NC(=O)CCC1CC(OC(=O)NCc2cccc3ccccc23)CC2(CCCC(COC(=O)NCc3ccccc3)O2)O1` (stereo partly specified), 0.531; as for `CCOC(=O)c1ccc(NC(=O)O[C@H]2[C@H](OC(=O)Nc3ccccc3)[C@H](OC(=O)Nc3ccccc3)[C@@H](OC)O[C@@H]2CO)cc1`, -0.299 and -1.3.

Take `CC[C@@H]1C(Sc2ccccc2)C(C(=O)O)[C@H](c2ccc(C)cc2)N1S(=O)(=O)c1ccc(C)cc1` (stereo partly specified): the z-score is 0.0996 and 0.624. `CCCC[C@@H]1CN2[C@@H](CC[C@@H](C)[C@@H]2c2ccc(Br)cc2)C(=O)O1`: the z-score is 0.761 and 1.06.
